Assay outcomes from PubChem.
Sampled rows, rich in hits. Any-hit rate of the full collection: about 2%.
NPSR antagonist = blocks cAMP signaling of the human neuropeptide S receptor | CHO-NPSR cells, cAMP TR-FRET, antagonist mode | Potency, µM (doses to about 38.3 µM), inactives show top-dose activity change, negative = inhibition, usual class: inhibitors | 220,000 tested, 1% active | AID 1461; also: potency is read from the fitted curve at half-maximal effect; % is scaled to controls: 0 for no effect and ±100 for the full control effect; nearly all actives have a fitted effect of over 50% in size
ClpP mod = qHTS Assay for Activators of ClpP; purified B. subtilis ClpP, FRET peptide cleavage, 20 min; Potency, µM (top dose mostly 57.5 µM), without a hit: top-dose activity change, negative = active; 340,000 tested, 1.9% active; active = well fitted falling curve with a large enough effect; inconclusive = small, poorly fitted or top-dose-only effect; inactive = no such curve, though single readings can be large or run the other way; also: potency is read from the fitted curve at half-maximal effect; the source files actives as falling curves though it sought activators and does not explain the sign; nearly all actives have a fitted effect of over 65% in size
Target sequence (P80244 whole entry, looked up): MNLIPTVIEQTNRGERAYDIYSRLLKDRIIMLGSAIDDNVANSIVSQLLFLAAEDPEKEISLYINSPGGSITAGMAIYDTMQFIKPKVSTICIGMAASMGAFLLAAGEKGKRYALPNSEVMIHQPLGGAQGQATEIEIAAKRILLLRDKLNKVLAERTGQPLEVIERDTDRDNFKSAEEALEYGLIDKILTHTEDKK
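Purified B. subtilis ClpP, 10 microg/mL final in Tris/HCl pH8 with KCl, BSA, glycerol and Tween-20, cleaved an Abz/nitrotyrosine-quenched decapeptide. Fluorescence (ex 320, em 430) was read at 0 and 20 min at room temperature. Delta was normalized to 5.8 microM ADEP and DMSO/no-enzyme controls.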
IL-2 act = IL-2 activation; IL-2 activation reporter assay, cell-based qHTS; stimulated with anti-CD3/CD4/CD28 beads; in transgenic mouse T cells; activation, % (series mostly up to about 46 µM); 360,000 tested, 0.065% active; in the data active = activation above about 50%; inconclusive = mostly about 30% to 49%; also: 0% is about no effect
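Using fluorescent plate cytometry, EGFP and DsRed are detected in transgenic mouse T cells stimulated 18 h at 37 degrees C with antibody-coated beads after 60 min compound pretreatment.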
PKM2 act = increases activity of human pyruvate kinase M2. AID 1631. purified PKM2, Kinase-Glo ATP luminescence, activation; response scale: 0% is enzyme alone, no compound. 260,000 tested, 0.34% active. P14618. Potency, µM (series often up to 57.5 µM), without a hit: top-dose activation, actives largely listed as activators; also: potency is read from the fitted curve at half-maximal effect; % is scaled to controls: 0 for no effect and ±100 for the full control effect; nearly all actives have a fitted effect of over 55% in size
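Purified hPK-M2 (>95% pure) converted ADP (0.1 mM final) to ATP with 0.5 mM PEP in 50 mM imidazole pH7.2, KCl, MgCl2, Tween 20, BSA; 1 h at room temperature. ATP detected by Kinase-Glo luminescence.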
* hit, by the source's call; ? = inconclusive; nt = not tested or not shown; [ ] = another dose, or the depositor's remark. Unless noted, calls follow the shape of the dose curve; as a rule, active = well fitted curve in the direction sought with a large enough effect; inconclusive = small, poorly fitted or top-dose-only effect, or another doubt; inactive = no such curve, though single readings can be large; an effect the other way counts as inactive or inconclusive.

SMILES	NPSR antagonist	ClpP mod	IL-2 act	PKM2 act
COC(=O)[C@]1(C)C[C@H]1[C@H](NP(=O)(c1ccccc1)c1ccccc1)c1ccccc1	12.6µM*	0.2%	-0.2	-5.9%
CCNC(=S)NCCC1=c2ccccc2=N/C1=C\c1c(O)n(C)c(=O)n(C)c1=O	?	0.3%	-1.1	16.4%
COc1ccc(OC)c(N=Cc2c(O)n(Cc3ccccc3)c(=S)[nH]c2=O)c1	?	nt	79.6*	-2.8%
COC(=O)C1=C(c2ccc(OC)c(OC)c2)C[C@@H]2CC[C@H]1N2C(=O)NCCOc1ccc(OC)cc1	nt	-0.5%	0.4	nt
COC(=O)C1=C(c2ccc(OCc3ccccc3)cc2)C[C@@H]2CC[C@H]1N2C(=O)NCc1ccccc1C(F)(F)F	nt	-3.8%	-4.3	nt
COc1ccc(C(=O)CCNc2ccc(F)cc2)cc1	13.1%	28.2µM*	-0.8	-1.1%
Clc1cc(Cl)c(-c2cc(Cl)c(Cl)cc2Cl)cc1Cl	nt	-1.8%	0.3	nt
COc1cccc([C@@]2(O)CCCC[C@@H]2CN(C)C)c1	7.2%	nt	-3.0	0.0%
CCOC(=O)c1c(C)n(Cc2ccc3c(c2)OCO3)c2ccc(O)cc12	-26.4%[46.1 µM]	-17.0%	-0.9	15.0%
COc1ccc(C(=O)C(C)(C)NO)cc1	15.1%[46.1 µM]	2.1%	-1.4	17.6%
N#Cc1ccccc1NC(=O)c1cccn(Cc2ccccc2)c1=O	nt	-2.9%	nt	nt
NC(Cc1ccc(O)cc1)C(=O)NN=Cc1ccc(N(CCCl)CCCl)cc1 (stereo not given)	nt	28.2µM*	-0.8	nt
S=P(Nn1cnnc1)(c1ccc(Br)cc1)c1ccc(Br)cc1	-42.2%	nt	-0.2	28.2µM*
Cc1ccc(S(=O)(=O)N2CCC(C(=O)N3CCC4(CC3)OCCO4)CC2)cc1	-10.5%[46.1 µM]	-1.0%	-1.8	-10.7%
O=C1NC(c2cccnc2)Nc2sc3c(c21)CCCC3 (stereo not given)	-15.7%[46.1 µM]	-23.2%	-1.9	2.6%
CC1(C)Cc2c(sc3c2C(=O)NC(c2cccnc2)N3)CO1 (stereo not given)	-1.0%[46.1 µM]	31.6µM*	-0.9	-2.6%
COc1ccc(N2CCN(C(CNC(=O)Oc3ccccc3)c3cccnc3)CC2)cc1 (stereo not given)	?	-0.2%	1.0	7.3%
CC1=NN(c2ccccc2)C(=O)/C1=C/c1c(O)[nH]c(=S)[nH]c1=O	-11.2%[46.1 µM]	25.1µM*	-0.2	-1.3%
CCc1c(C)c2ccc(OCC(N)=O)cc2oc1=O	-5.5%[46.1 µM]	6.31µM*	-0.1	-7.3%
O=C(c1cc(C(=O)NCc2ccccc2)c(=O)n(Cc2ccccc2)c1)c1cc(Cl)ccc1O	-28.7%	29.6%	-0.5	-5.4%
CN1CCN(C(=O)COc2ccc(-c3nc4ccccc4s3)cc2)CC1	-3.2%[46.1 µM]	25.1µM*	-2.2	-0.5%
CCc1n[nH]c(CCN)n1	-13.1%[7.67 µM]	nt	-1.9	1.0%
CCOc1ccc(-n2nc3c(=S)[nH]nc(C)c3c2C)cc1	6.31µM*	-3.3%	-0.5	8.5%
COc1cccc(C2(O)CCSCC2CN(C)C)c1 (stereo not given)	7.3%	3.55µM*	1.9	-4.4%
N[C@@H](Cc1ccc(N(CCCl)CCCl)cc1)C(=O)O	nt	-7.9%	-0.7	nt
SMILES	NPSR antagonist	ClpP mod	IL-2 act	PKM2 act
COc1cc(OC)cc(C(=O)Nc2ccc(Cl)cc2C(=O)c2ccccc2Cl)c1	nt	-3.4%	nt	nt
CN1CCN(C(=O)COc2ccc3ccccc3c2)CC1	nt	nt	0.3	nt
Cc1ccccc1-n1c(/C=C/c2ccc(O)cc2)nc2ccccc2c1=O	nt	-4.0%	nt	nt
Cc1c(C)c2ccc(OCC(=O)N3CCC(C(=O)O)(c4ccccc4)CC3)cc2oc1=O	nt	5.4%	1.4	2.5%
COC(=O)[C@H]1C[C@@H]1[C@H](NP(=O)(c1ccccc1)c1ccccc1)c1ccccc1	0.9%	1.6%	3.0	-4.5%
CC1=NN(c2ccccc2)C(=O)/C1=C/c1c(O)[nH]c(=O)[nH]c1=O	-10.7%	nt	-0.5	0.8%
COc1c(O)cc2c(c1OC)-c1ccc(SC)c(=O)cc1C(NC(C)=O)CC2 (stereo not given)	nt	-3.7%	-1.7	nt
O=C(NCC(c1cccnc1)N1CCN(c2ccccc2F)CC1)Oc1ccccc1 (stereo not given)	-1.5%[46.1 µM]	22.4µM*	-0.4	-10.9%
c1ccc(CCCN2CCN(CCOC(c3ccccc3)c3ccccc3)CC2)cc1	15.8µM*	0.0%	-0.6	nt
COc1ccc(S(=O)(=O)NCC2CCC(C(=O)N3CCC4(CC3)OCCO4)CC2)cc1 (stereo not given)	-7.3%[46.1 µM]	10µM*	0.7	0.9%
